This is an account of results in PubChem BioAssay AID449762 (Southern Research Specialized Biocontainment Screening …, 2010).

Out of some 330,000 compounds screened, about 1,900 (0.58%) were called active. Not shown: some 4% with an inconclusive outcome. Rule as the data show it: inconclusive = inhibition above about 70% without an active follow-up result; inactive = below that. A selection follows. Entries with a potency or affinity are not part of this list.

The experiment is described as follows: M. tuberculosis growth inhibition, HTS (AID 449762).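 Also: bacterial growth assessed after seven days of incubation.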 Particulars: M. tuberculosis H37Rv growth inhibition, 7H9 media; at 25 µM; stronger effect = higher value.
As for `CCn1ccc(C(=O)Nc2ccc3c(c2)CCC3)n1`, the inhibition (commonly the relative decrease from the control value, in per cent) is -10.2% (inactive). As for `COc1ccc(/C=N/n2c(C)nc3ccccc3c2=O)cc1OC`, the inhibition is 7.03% (inactive). As for `NC(=O)c1ccc(NC(=S)NCc2ccco2)cc1`, the inhibition was -0.21% (inactive). For the compound `O=C(NNC(=O)C12CC3CC(CC(C3)C1)C2)c1cnccn1`, the inhibition is -6.86% (inactive).

Regarding `O=C(NNC(=O)C12CC3CC(CC(C3)C1)C2)c1ccncc1`, the inhibition was 2.26% (inactive). Under `COc1ccc(CCOC(=O)c2ccc(NC(=O)CC#N)cc2)cc1` stands -3.16% (inactive); under `Cc1c(C(=O)NCCCN2CCCC2=O)oc2c(Cl)cccc12`, -3.89% (inactive); under `CC(=O)C1=C(C)Nc2ncnn2C1c1ccc(Br)cc1` (configuration not stated), 2.48% (inactive).

On to `Cc1nn(CC(=O)Nc2c(C)n(C)n(-c3ccccc3)c2=O)c(C)c1[N+](=O)[O-]`, for which the inhibition is -2.07% (inactive). Under `COc1ccc(NC(=O)CCC(=O)N(Cc2ccc(OC)c(OC)c2)c2nccs2)c(OC)c1` stands -1.87% (inactive).

In the case of `O=c1cc(-c2ccccc2)[nH]c2ccccc12`, the inhibition is 3.78% (inactive).

With `O=c1nc(-c2ccccc2)c2ccccc2[nH]1`, the inhibition is -8.68% (inactive). Under `c1cc2c(cc1C1CCCCC1)c1c3n2CCN=C3CCC1` stands -6.21% (inactive).

On to `Cc1ccc2c(c1)c1c(n2C)C(=O)CCC1`, for which the inhibition was -12% (inactive). Under `COc1cccc(OCC(=O)Nc2c3c(nn2-c2ccccc2)CS(=O)(=O)C3)c1` stands 4.27% (inactive); under `Cc1ccc(/C=N/NC(=O)Cc2cccn2C)s1`, 4.27% (inactive). In the case of `COC(=O)C1=C(C)Nc2c(c(=O)n(C)c(=O)n2C)C1c1cccs1` (configuration not stated), the inhibition was -11.8% (inactive). Consider `Cc1noc(C)c1C(=O)OCC(=O)Nc1cc(Cl)ccc1Oc1ccccc1`, for which the inhibition is 2.51% (inactive). As to `Cc1ccc(N(CC(=O)Nc2cccc(Cl)c2C)S(C)(=O)=O)cc1`, the inhibition was 7.2% (inactive). Then `O=C(Cc1cccc(NC(=O)C2CCCN(C(=O)C3CCC3)C2)c1)Nc1cccc(C(=O)N2CCCC2)c1` (configuration not stated), with -9.14% (inactive); and `CS(=O)(=O)Nc1ccc(C2=NN(C(=O)c3ccccc3)C(c3cccs3)C2)cc1` (configuration not stated), with 26.9% (inactive). In the case of `Cc1cccc(C(=O)N2N=C(c3ccc(NS(C)(=O)=O)cc3)CC2c2cccs2)c1` (configuration not stated), the inhibition was 2.79% (inactive).

As to `O=C(O)C(O)C(O)C(O)C(O)C(=O)O` (configuration not stated) (tested in a mixture with another compound), the inhibition is 3.48% (inactive). With `CCN(C[C@H]1N[C@@](Cc2ccccc2)(C(=O)OC)[C@H]2C(=O)N(C)C(=O)[C@@H]12)C(=O)Nc1ccc(F)cc1`, the inhibition is 4.09% (inactive). In the case of `CN(C)c1ccc(/C=C/C(=O)c2ccccc2)cc1[N+](=O)[O-]`, the inhibition was 16.9% (inactive).

With `COc1ccc(Oc2ccc(/C=C/C(=O)c3ccc(O)cc3)cc2[N+](=O)[O-])cc1`, the inhibition was 8.6% (inactive). Consider `COC(=O)c1cccc2c1NC(=O)C2=O`, for which the inhibition is 3.61% (inactive). Consider `O=C(NCc1ccccc1Cl)c1cccc(OC2CCN(C(=O)C3CC3)CC2)c1`, for which the inhibition was 5.75% (inactive). With `COc1ccccc1C1CC(c2ccc(F)cc2)Nc2ncnn21` (configuration not stated), the inhibition was -11.3% (inactive).

For `COc1ccccc1C1CC(c2ccc(C)cc2)Nc2ncnn21` (configuration not stated), the inhibition was -9.91% (inactive).

Take `COC(=O)CN(c1ccc(C)cc1)S(=O)(=O)c1ccc(F)cc1`: the inhibition is 14.1% (inactive). Take `CSc1ccc(Cl)c(C(=O)NNC(=O)c2cccs2)c1`: the inhibition is 1.28% (inactive).

In the case of `Cc1ccc(OCC(=O)N/N=C/C=C/c2ccco2)cc1`, the inhibition is -6.27% (inactive). For `CCOC(=O)N/N=C\C=C\c1ccco1`, the inhibition is -0.79% (inactive). For the compound `COc1ccc(OC)c2c1cc(C(=O)N[C@H](C(=O)N1CCC(C(=O)O)CC1)C(C)C)n2C`, the inhibition was -15.1% (inactive). On to `O=C(O)c1ccc(Cl)c(NCc2cccnc2)c1`, for which the inhibition is -9.94% (inactive). Then `CCCc1cc(=O)[nH]c(SCC(=O)Nc2c(C)cccc2C)n1`, with 0.09% (inactive); and `Cc1cc(C(=O)NCCC(C)C)c2ccccc2n1`, with -3.78% (inactive).

Regarding `C[N+](C)(CCOc1ccccc1)Cc1ccccc1` (tested in a mixture with another compound), the inhibition was -1.38% (inactive). Under `CC(C)(C)c1ccc(OCCNCc2ccccc2)cc1` stands 14.6% (inactive); under `CN(Cc1ccco1)C(=O)c1ccc(S(=O)(=O)N2CCCCCC2)cc1`, 2.26% (inactive); under `COc1ccc(COC(=O)c2ccc(C)c(S(=O)(=O)N3CCOCC3)c2)cc1F`, -4.83% (inactive). For `C[n+]1c(-c2ccccc2)cc(-c2ccc(Cl)cc2)cc1-c1ccccc1`, the inhibition was -0.15% (inactive). For the compound `C[n+]1c(-c2ccccc2)cc(-c2ccc(O)cc2)cc1-c1ccccc1`, the inhibition is 3.36% (inactive). Then `COCCCNC(=O)CN(c1cc(C(F)(F)F)ccc1Cl)S(C)(=O)=O`, with -8.65% (inactive); and `COC(=O)c1c(C)nn(-c2ccc(OC(F)(F)F)cc2)c1-c1snnc1C`, with 5.4% (inactive); and `COc1ccc(CCN(C)C(=O)C2CC(=O)N(Cc3ccc(C)cc3)C2)cc1OC` (configuration not stated), with -4.64% (inactive). Turning to `O=C1Nc2ccc(Br)cc2C1(O)c1ccccc1` (configuration not stated), the inhibition is -1.54% (inactive).

With `O=C1NC2(Nc3ccccc31)C(=O)Nc1ccc(Br)cc12` (configuration not stated), the inhibition is 6.01% (inactive). Then `O=C(Nc1ccc([N+](=O)[O-])cc1)c1cccc(S(=O)(=O)Nc2ccccn2)c1`, with -2.42% (inactive). Take `O=c1c2c([N+](=O)[O-])cc([N+](=O)[O-])cc2nc2ccccn12`: the inhibition was 4.66% (inactive). On to `COc1ccc(-n2cc3ccc([N+](=O)[O-])cc3n2)cc1`, for which the inhibition is -3.43% (inactive). Under `O=[N+]([O-])c1cnc2ccccc2c1` stands -7.59% (inactive); under `COc1ccccc1-n1cc2ccc([N+](=O)[O-])cc2n1`, -3.35% (inactive); under `C[C@H](CO)N1C[C@H](C)[C@@H](CN(C)Cc2ccncc2)Oc2c(cccc2N(C)C)C1=O`, 2.32% (inactive). On to `COc1ccc(Cl)cc1NC(=O)CN(C)C(=O)Cn1c(=O)oc2ccccc21`, for which the inhibition is 1.38% (inactive). In the case of `O=C(c1cc(COc2c(F)cccc2F)on1)N1CCN(C2CCCCC2)CC1`, the inhibition was 10.1% (inactive). Then `COc1ccc(-c2onc3ccc(C(=O)/C=C/N(C)C)cc23)cc1`, with 6.78% (inactive); and `O=c1oc2ccccc2c(Nc2cccc3ccccc23)c1[N+](=O)[O-]`, with 20.4% (inactive). Take `O=c1oc2ccccc2c(Nc2ccc(O)cc2)c1[N+](=O)[O-]`: the inhibition was -6.31% (inactive).

As to `CCn1c(SCC(=O)Nc2ccc3c(c2)OCCO3)nnc1C1CC1`, the inhibition was -3.26% (inactive). As for `CC1Cc2cc(-c3csc(NC(=O)Cc4ccccc4)n3)ccc2N1S(C)(=O)=O` (configuration not stated), the inhibition is 54.4% (inactive). Under `CCC(=O)Nc1nc(-c2ccc3c(c2)CC(C)N3S(C)(=O)=O)cs1` (configuration not stated) stands 58.2% (inactive); under `Cc1ccc(CCNC(=O)C2CCN(S(=O)(=O)c3ccc4c(c3)oc(=O)n4C)CC2)cc1`, -5.23% (inactive). On to `Cc1ccc(C(=O)CSc2nc(C)cc(C)c2C(N)=O)cc1`, for which the inhibition is 69% (inactive). In the case of `Cc1cc(C)c(C(N)=O)c(SCC(=O)c2cc(C)c(C)cc2C)n1`, the inhibition was 5.89% (inactive). In the case of `CN(C)c1oc(-c2ccc(Cl)cc2)nc1S(=O)(=O)c1ccccc1`, the inhibition is 3.09% (inactive).

Take `COc1ccc(CS(=O)(=O)CC(C)(O)c2ccc(Cl)cc2)cc1` (configuration not stated): the inhibition was 8.74% (inactive). Take `Cc1cc(C)n(-c2ccc(C(=O)OCC(=O)Nc3cc(S(C)(=O)=O)ccc3Cl)cc2)n1`: the inhibition was 9.43% (inactive).

Take `CC(/C=N\NC(=O)c1cc(C)oc1C)=C\c1ccccc1`: the inhibition is 5.28% (inactive).

Turning to `Cc1cc(C(=O)N/N=C/C(Cl)=C/c2ccccc2)c(C)o1`, the inhibition was 2.89% (inactive).

Regarding `COC(=O)c1cc(NC(=O)c2ccc(-c3ccccc3)cc2)ccc1Cl`, the inhibition is -0.43% (inactive).

Regarding `O=C(CSc1ncn[nH]1)NCc1ccc(Cl)cc1`, the inhibition is 23.7% (inactive).

Regarding `CC(C)c1ccc(C(=O)CSc2ncn[nH]2)cc1`, the inhibition is -3.26% (inactive).

In the case of `Cc1ccc2c(c1)Oc1ccc([N+](=O)[O-])cc1C(=O)N2`, the inhibition is 3.53% (inactive). With `Cc1ccc2c(c1)Oc1ccc(NC(=O)CCCl)cc1C(=O)N2`, the inhibition is 11.1% (inactive). With `Cc1ccc(Cn2c(N)c(S(=O)(=O)c3cccs3)c3nc4ccccc4nc32)cc1`, the inhibition was -12% (inactive). Under `COc1ccc(C(CNC(=O)COc2ccc(-c3ccccc3)cc2)N2CCOCC2)cc1` (configuration not stated) stands -6.25% (inactive); under `N/C(=N\[N+](=O)[O-])N1CCN(C(=O)c2ccccc2)CC1`, -7.03% (inactive); under `Cc1ccc(S(=O)(=O)Nc2cccc3ncccc23)cc1`, 0.6% (inactive). On to `Cc1ccc(S(=O)(=O)Nc2ccnc3ccccc23)cc1`, for which the inhibition is -5.18% (inactive).

Consider `O=S(=O)(c1ccc(=S)[nH]c1)N1CCCC1`, for which the inhibition was -0.36% (inactive). Under `CC(CCc1ccccc1)NC(=O)CCNC(=O)c1ccccc1Cl` (configuration not stated) stands 0.74% (inactive); under `O=C(CCSCc1ccccc1F)NCc1cccnc1`, 12.2% (inactive); under `O=C(Nc1nc2c(s1)CCCC2)c1cc(-c2ccncc2)nc2ccccc12`, -5.59% (inactive). As to `O=C(Nc1nc2c(s1)CCCC2)c1cc(-c2ccccc2)nc2ccccc12`, the inhibition is 65.5% (inactive). In the case of `COc1ccc(-c2ccc3oc(-c4ccc(OC)cc4)c(C#CC4(O)CCCCC4)c3c2)cc1`, the inhibition was 61.2% (inactive). In the case of `COc1ccc(-c2oc3ccc(-c4ccc(OC)nc4)cc3c2-c2ccc(OC)cc2)cc1`, the inhibition was 3.96% (inactive). For `CCC(C)(C)NC(=O)C(c1cccs1)N(C(=O)c1ccn[nH]1)c1cccc(OC)c1` (configuration not stated), the inhibition was -8.05% (inactive). Under `Cc1nn(-c2cc(N3CCCC3)ccc2[N+](=O)[O-])c(=O)c2ccccc12` stands -3.75% (inactive); under `CN1CCN(c2ccc([N+](=O)[O-])c(-n3nc(-c4ccccc4)c4ccccc4c3=O)c2)CC1`, 38.4% (inactive); under `COc1cc(C=O)ccc1OCC(=O)N1CCOCC1`, -0.06% (inactive).
